According to PubChem BioAssay (NCATS):
Values joined by “and” are separate entries in the source; they are usually repeats but may differ in a detail not shown here. Equal values may be shown once. Results filed as inconclusive are left out. Active and inactive are the calls of the source. The call rests on the fitted dose curve; in most records, active means well fitted inhibition curve with a large enough effect; inconclusive means small, poorly fitted or top-dose-only effect; inactive means flat fitted curve, though single readings scatter. Where a SMILES comes first, the peptide text is derived from it. [ ]: non-standard residue; d: D form. pGlu = O=C1CC[C@@H](C(=O)O)N1; Thz = O=C(O)[C@@H]1CSCN1

Columns and labels:
CRL-7250 = normal cell line; experiment: Cytotoxic Profiling of Annotated Libraries Using Quantitative High-Throughput Screening (AID 1296008); details: Five cell lines viability, CellTiter-Glo ATP luminescence, 48-72 h; max response: hits give low values; on max response: on the % scale 0 is the no-effect control and ±100 the full control effect
Procedure, shortened: (§1)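 Compounds were pin-transferred onto cells and incubated 48 or 72 hr at 37 degree Celsius, 95% humidity. CellTiter-Glo was added, plates sat 10 min at room temperature, then ATP-coupled luminescence was imaged as the viability read-out.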

HEK293 = experiment: as above; details: Five cell lines viability, CellTiter-Glo ATP luminescence, 48-72 h; max response: hits give low values
Procedure, shortened: as §1

HaCat = experiment: as above; details: Five cell lines viability, CellTiter-Glo ATP luminescence, 48-72 h; max response: hits give low values
Procedure, shortened: as §1

KB-3-1 = experiment: as above; details: Five cell lines viability, CellTiter-Glo ATP luminescence, 48-72 h; max response: hits give low values
Procedure, shortened: as §1

GB4 = experiment: qHTS profiling for inhibitors of Plasmodium falciparum proliferation (AID 504749); details: P. falciparum in erythrocytes, SYBR Green DNA, 72 h; series mostly up to 28.7 µM
Procedure, shortened: (§2)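 Parasite proliferation within erythrocytes, 72 h exposure. Endpoint: SYBR Green I fluorescence after overnight lysis at room temperature. Controls: 0.29 uM artemisinin, DMSO.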

HB3 = experiment: as above; details: P. falciparum in erythrocytes, SYBR Green DNA, 72 h; series mostly up to 28.7 µM
Procedure, shortened: as §2

ICS = experiment: as above; details: P. falciparum in erythrocytes, SYBR Green DNA, 72 h; series mostly up to 28.7 µM
Procedure, shortened: as §2

JCK = experiment: as above; details: P. falciparum in erythrocytes, SYBR Green DNA, 72 h; series mostly up to 28.7 µM
Procedure, shortened: as §2

N140 = experiment: as above; details: P. falciparum in erythrocytes, SYBR Green DNA, 72 h; series mostly up to 28.7 µM
Procedure, shortened: as §2

P93_24 = experiment: as above; details: P. falciparum in erythrocytes, SYBR Green DNA, 72 h; series mostly up to 28.7 µM
Procedure, shortened: as §2

P94_40 = experiment: as above; details: P. falciparum in erythrocytes, SYBR Green DNA, 72 h; series mostly up to 28.7 µM
Procedure, shortened: as §2

PAD = experiment: as above; details: P. falciparum in erythrocytes, SYBR Green DNA, 72 h; series mostly up to 28.7 µM
Procedure, shortened: as §2

PC15 = experiment: as above; details: P. falciparum in erythrocytes, SYBR Green DNA, 72 h; series mostly up to 28.7 µM
Procedure, shortened: as §2

PC26 = experiment: as above; details: P. falciparum in erythrocytes, SYBR Green DNA, 72 h; series mostly up to 28.7 µM
Procedure, shortened: as §2

PC49 = experiment: as above; details: P. falciparum in erythrocytes, SYBR Green DNA, 72 h; series mostly up to 28.7 µM
Procedure, shortened: as §2

SC27B = experiment: as above; details: P. falciparum in erythrocytes, SYBR Green DNA, 72 h; series mostly up to 28.7 µM
Procedure, shortened: as §2

TAB109 = experiment: as above; details: P. falciparum in erythrocytes, SYBR Green DNA, 72 h; series mostly up to 28.7 µM
Procedure, shortened: as §2

TAB113 = experiment: as above; details: P. falciparum in erythrocytes, SYBR Green DNA, 72 h; series mostly up to 28.7 µM
Procedure, shortened: as §2

TAB165 = experiment: as above; details: P. falciparum in erythrocytes, SYBR Green DNA, 72 h; series mostly up to 28.7 µM
Procedure, shortened: as §2

W2 = experiment: as above; details: P. falciparum in erythrocytes, SYBR Green DNA, 72 h; series mostly up to 28.7 µM
Procedure, shortened: as §2
Further: nearly all actives have a fitted effect of over 60% in size.
Potency means the concentration at half of the fitted maximal effect.

COc1ccnc2c1CCCCC2S(=O)c1nc2ccccc2[nH]1 (stereo not drawn)
inactive: max response (CRL-7250) -8.92% | max response (HEK293) -19.1% | outcome (HaCat)

Cc1ccc2c(n1)Oc1ccc(C(C)C(=O)OCC(=O)N(C)C)cc1C2 (stereo not drawn)
inactive: max response (CRL-7250) 4.34% | outcome (HEK293) | max response (HaCat) 0.244% | max response (KB-3-1) -21.6% and -9.27%

NCCO
inactive: max response (CRL-7250) -2.34% | max response (HEK293) 4.02% | outcome (HaCat) | max response (KB-3-1) -25.6%

CN(CCCOc1ccc(Cc2ccccc2)cc1)CCC(=O)O
inactive: max response (CRL-7250) 2.73% | max response (HEK293) -4.43% | max response (HaCat) -16.1% | max response (KB-3-1) 7.31%

CC(=O)c1ccc(OCC(=O)N2CCCCC2)cc1
inactive: max response (CRL-7250) 2.04% | max response (HEK293) -3.89% | max response (HaCat) -0.673% | outcome (KB-3-1)

Nc1ccc([N+](=O)[O-])cc1O
inactive: max response (CRL-7250) -25% | max response (HEK293) -27.4% | max response (HaCat) 4.66% | max response (KB-3-1) 10.6%

COC(=O)c1nc(Cl)c(Cl)nc1N
active: Potency (CRL-7250) 5.31 µM | Potency (HEK293) 0.841 µM

C#CC1(O)CC[C@H]2[C@@H]3CCC4=CCCC[C@@H]4[C@H]3CC[C@@]21C (stereo partly drawn)
inactive: max response (CRL-7250) -8.11% | outcome (HEK293) | outcome (HaCat) | max response (KB-3-1) -2.21%

C/C(=N\O)c1ccc(OCC(=O)N2CCCCC2)cc1
inactive: max response (CRL-7250) -1.81% | max response (HEK293) 2.8% | max response (HaCat) 2.33% | outcome (KB-3-1)

Nc1ccc(O)c([N+](=O)[O-])c1
inactive: max response (CRL-7250) 4.51% | max response (HEK293) -8.71% | outcome (HaCat)

CC(C(=O)O)c1ccc(C(=O)c2ccccc2)s1 (stereo not drawn)
inactive: outcome (CRL-7250) | max response (HEK293) 0.794% | outcome (HaCat) | max response (KB-3-1) 0.65%

COc1cccc2c1C(=O)c1c(O)c3c(c(O)c1C2=O)C[C@@](O)(C(=O)CO)C[C@@H]3O[C@H]1C[C@H](N)[C@H](O[C@@H]2CCCCO2)[C@H](C)O1
active: Potency (CRL-7250) 2.37 µM | Potency (HEK293) 0.0841 µM | Potency (HaCat) 0.0531 µM

CCNC(=O)[C@H]1O[C@@H](n2cnc3c(N)nc(NCCc4ccc(CCC(=O)O)cc4)nc32)[C@H](O)[C@@H]1O
inactive: max response (CRL-7250) 3.23% | outcome (HEK293) | max response (HaCat) 2.46% | max response (KB-3-1) 2.49%

CC(C(=O)O)c1ccc2c(c1)[nH]c1ccc(Cl)cc12 (stereo not drawn)
inactive: Potency (GB4) | Potency (HB3) | Potency (ICS) | Potency (JCK) | Potency (N140) | Potency (P93_24) | Potency (P94_40) | Potency (PAD) | Potency (PC15) | Potency (PC26) | Potency (PC49) | Potency (SC27B) | Potency (TAB109) | Potency (TAB113) | Potency (TAB165) | Potency (W2) | max response (CRL-7250) 2.04% | outcome (CRL-7250) | max response (HEK293) -1.79% | outcome (HEK293) | max response (HaCat) 1.94% | outcome (HaCat) | max response (KB-3-1) 2.49% and 1.67%

O=[N+]([O-])c1ccc(CNc2nc(NCc3cccc(C(F)(F)F)c3)nc3nc[nH]c23)cc1
inactive: max response (CRL-7250) -5.54% | max response (HEK293) -22% | max response (HaCat) 0.807% | outcome (KB-3-1)

N=C1N=C(N)c2cc3ccccc3cc21
active: Potency (CRL-7250) 17.2 µM | Potency (HEK293) 19.3 µM

CN(C)CCn1nnnc1SCC1=C(C(=O)O)N2C(=O)[C@@H](NC(=O)Cc3csc(N)n3)[C@H]2SC1
inactive: max response (CRL-7250) -7.23% | max response (HEK293) -4.49% | outcome (HaCat) | max response (KB-3-1) -1.99%

CC(C)OC(=O)c1cc(C(=O)OC(C)C)cc([N+](=O)[O-])c1
inactive: outcome (CRL-7250) | max response (HEK293) 4.1% | outcome (HaCat) | max response (KB-3-1) 2.68%

CNC(=O)c1c(I)c(NC(=O)CCCCC(=O)Nc2c(I)c(C(=O)O)c(I)c(C(=O)NC)c2I)c(I)c(C(=O)O)c1I
inactive: max response (CRL-7250) -5.95% | max response (HEK293) -10.9%

COC(=O)Nc1nc2ccc(C(=O)C3CC3)cc2[nH]1
active: Potency (CRL-7250) 2.99 µM | Potency (HEK293) 0.75 µM
inactive: outcome (HaCat)

O=C(O)Cc1ccc2c(c1)C(=O)c1ccccc1CO2
inactive: outcome (CRL-7250) | max response (HEK293) -3.93% | max response (HaCat) 4.48%

CCCCCCCCCCCCOCCO
inactive: max response (CRL-7250) -9.14% | max response (HEK293) -2.23% | max response (HaCat) -12.4%

CC(C)(C)c1nnc(NS(=O)(=O)c2ccc(N)cc2)s1
inactive: max response (CRL-7250) 2.87% | max response (HEK293) -1.6% | outcome (HaCat)

CO[C@@]1(NC(=O)Cc2cccs2)C(=O)N2C(C(=O)O)=C(COC(N)=O)CS[C@@H]21
inactive: outcome (CRL-7250) | outcome (HEK293) | outcome (HaCat) | max response (KB-3-1) -24.9% and -6.96%

CCCCCCCC/C=C/C(=O)O
inactive: outcome (CRL-7250) | max response (HEK293) 0.673% | outcome (HaCat)

N=C(N)N
inactive: max response (CRL-7250) -5.46% | outcome (HEK293) | outcome (HaCat) | max response (KB-3-1) -12.6%

CC(=O)SCC(CC(=O)c1ccc(C)cc1)C(=O)O (stereo not drawn)
inactive: max response (CRL-7250) 2.17% | outcome (HEK293) | max response (HaCat) -9.14% | outcome (KB-3-1)

CCNc1nc2c(ncn2[C@H]2C[C@H](O)[C@@H](CO)O2)c(=O)[nH]1
inactive: max response (CRL-7250) 0.139% | outcome (HEK293) | max response (HaCat) -28.7% | outcome (KB-3-1)

O=C(Nc1ccc2[nH]ncc2c1)C1CCC1
inactive: outcome (CRL-7250) | max response (HEK293) 0.86% | max response (HaCat) -2.65% | max response (KB-3-1) -1.12%

C[N+]1(C)[C@@H]2CC(OC(=O)[C@H](CO)c3ccccc3)C[C@H]1[C@@H]1O[C@@H]12 (stereo partly drawn)
inactive: outcome (CRL-7250) | outcome (HEK293) | outcome (HaCat)

Cc1c(N)c(=O)n(-c2ccccc2)n1C
inactive: max response (CRL-7250) 4.52% | max response (HEK293) -1.84% | outcome (HaCat) | max response (KB-3-1) -14.7%

O=C(Nc1ccc2c(c1)CCN(Cc1ncn[nH]1)C2)c1ccccc1-c1ccc(C(F)(F)F)cc1
active: Potency (HEK293) 23.1 µM
inactive: max response (CRL-7250) -23.1% | max response (HaCat) 0.241% | max response (KB-3-1) 1.94%

O=C1CC[C@@H](C(=O)N2CSC[C@H]2C(=O)O)N1 ([pGlu]-[Thz]-OH)
inactive: Potency (GB4) | Potency (HB3) | Potency (ICS) | Potency (JCK) | Potency (N140) | Potency (P93_24) | Potency (P94_40) | Potency (PAD) | Potency (PC15) | Potency (PC26) | Potency (PC49) | Potency (SC27B) | Potency (TAB109) | Potency (TAB113) | Potency (TAB165) | Potency (W2) | max response (CRL-7250) -1.65% | max response (HEK293) -11.6% | max response (HaCat) 2.27% | max response (KB-3-1) -5.47% | outcome (KB-3-1)

O=c1[nH]c2ccccc2n1CCCN1CCN(C(c2ccccc2)c2ccccc2)CC1
active: Potency (GB4) 13.5 µM | Potency (ICS) 7.94 µM | Potency (N140) 11.2 µM | Potency (W2) 6.75 µM | Potency (HEK293) 16.8 µM
inactive: Potency (HB3) | Potency (JCK) | max response (CRL-7250) -27.4% | max response (HaCat) -21.6% | max response (KB-3-1) 18.6%

CN1[C@@H]2CC[C@H]1CC(OC(=O)C(CO)c1ccccc1)C2 (stereo partly drawn)
inactive: Potency (GB4) | Potency (HB3) | Potency (ICS) | Potency (JCK) | Potency (N140) | Potency (P93_24) | Potency (P94_40) | Potency (PAD) | Potency (PC15) | Potency (PC26) | Potency (PC49) | Potency (SC27B) | Potency (TAB109) | Potency (TAB113) | Potency (TAB165) | Potency (W2) | max response (CRL-7250) -9.68% | max response (HEK293) 2.75% | max response (HaCat) -9.85% | max response (KB-3-1) -5.74% and -6.73% and 8.38%
